For part of these data: Potency and affinity values are given separately. Active and inactive are the calls of the source. Unless noted, the rule behind the calls is not given here.
How the values were obtained:
[1] = antimalarial activity against Dd2 strain (AID 2302;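 active = growth inhibition above 50% at the single 2 µM test dose, taken to imply half-maximal potency below 2 µM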;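 note: 0% = DMSO untreated growth and 100% = chloroquine plus artemisinin killed control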); details: P. falciparum Dd2 in RBCs, LDH growth readout, 72 h; at 2 µM; stronger effect = higher value
[2] = human hepatoma cell viability loss – ATP luminescence, cytotoxicity control for P. falciparum antimalarial project, primary screen (AID 2303;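 active = inhibition above 50%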;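 note: 0% = DMSO wells and 100% = digitonin-killed cells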); details: HepG2 viability, 24-48 h, at 10 µM, stronger effect = higher value
[3] = biological target: L-lactate dehydrogenase (Plasmodium falciparum (isolate CDC / Honduras)) (UniProt Q27743); test: PfLDH activity inhibition – cell lysate, 3D7 strain, counter-screen for P. falciparum growth inhibition project (AID 2304);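 note: 0% = vehicle and 100% = reference inhibitor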; details: P. falciparum 3D7 crude extract, LDH APAD/NBT absorbance; at 2 µM; stronger effect = higher value
L-lactate dehydrogenase (Plasmodium falciparum (isolate CDC / Honduras)), sequence (Q27743 whole entry, looked up): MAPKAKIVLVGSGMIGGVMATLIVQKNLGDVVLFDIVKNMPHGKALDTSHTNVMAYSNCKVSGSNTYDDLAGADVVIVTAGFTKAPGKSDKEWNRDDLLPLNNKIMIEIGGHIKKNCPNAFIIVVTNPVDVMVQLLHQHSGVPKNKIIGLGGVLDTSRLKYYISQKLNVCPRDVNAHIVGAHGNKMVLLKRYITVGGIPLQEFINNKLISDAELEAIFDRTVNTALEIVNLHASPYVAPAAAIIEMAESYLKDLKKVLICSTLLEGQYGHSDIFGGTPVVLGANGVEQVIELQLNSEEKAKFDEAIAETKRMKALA

[4] = inhibition of 3D7 malaria parasite growth – strain 3D7 (AID 2306);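 note: 0% = DMSO wells and 100% = chloroquine plus artemisinin control wells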; details: P. falciparum 3D7 erythrocytic growth, LDH absorbance, 72 h; at 2 µM; stronger effect = higher value
[5] = biological target: Calcium-dependent protein kinase 1 (Plasmodium falciparum (isolate 3D7)) (UniProt P62344); test: PfCDPK1 kinase inhibitors, biochemical, TCAMS library (AID 1159585; cut-off not given, nearly all actives have IC50 up to about 0.98 µM;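 note: inhibitors leave more ATP so luminescence rises with inhibition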); details: recombinant PfCDPK1, Kinase-Glo ATP depletion luminescence
Calcium-dependent protein kinase 1 (Plasmodium falciparum (isolate 3D7)), sequence (P62344 whole entry, looked up): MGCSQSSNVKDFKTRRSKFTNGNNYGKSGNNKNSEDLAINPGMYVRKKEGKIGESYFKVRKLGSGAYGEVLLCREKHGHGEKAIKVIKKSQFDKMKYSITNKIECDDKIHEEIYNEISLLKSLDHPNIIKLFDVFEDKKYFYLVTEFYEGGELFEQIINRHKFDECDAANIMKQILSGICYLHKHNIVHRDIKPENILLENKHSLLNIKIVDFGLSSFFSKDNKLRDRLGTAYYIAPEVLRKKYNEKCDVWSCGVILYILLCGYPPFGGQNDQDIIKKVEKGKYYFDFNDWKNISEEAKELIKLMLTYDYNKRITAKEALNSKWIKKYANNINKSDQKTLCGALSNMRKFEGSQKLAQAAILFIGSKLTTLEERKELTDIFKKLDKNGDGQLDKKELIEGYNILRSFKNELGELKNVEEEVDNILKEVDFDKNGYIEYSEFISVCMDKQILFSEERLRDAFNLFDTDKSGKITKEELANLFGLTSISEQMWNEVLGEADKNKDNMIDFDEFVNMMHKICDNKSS

[6] = biological target: Plasmodium falciparum protein kinase 6 (PK6, PF3D7_1337100) (UniProt Q8IDW1); test: PfPK6 kinase inhibitors, biochemical, TCAMS library (AID 1159586); details: recombinant PfPK6, Kinase-Glo ATP depletion luminescence
Plasmodium falciparum protein kinase 6 (PK6, PF3D7_1337100), sequence (Q8IDW1 1-305): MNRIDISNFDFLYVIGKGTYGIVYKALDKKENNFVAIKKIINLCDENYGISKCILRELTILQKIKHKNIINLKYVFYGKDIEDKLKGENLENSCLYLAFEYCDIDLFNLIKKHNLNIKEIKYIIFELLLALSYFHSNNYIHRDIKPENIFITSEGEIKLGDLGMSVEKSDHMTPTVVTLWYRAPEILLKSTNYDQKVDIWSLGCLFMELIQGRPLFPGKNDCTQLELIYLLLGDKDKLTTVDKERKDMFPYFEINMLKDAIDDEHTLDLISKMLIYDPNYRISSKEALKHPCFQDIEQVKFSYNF

[7] = biological target: Protein kinase 7 (PK7), Plasmodium falciparum 3D7 (PF3D7_0213400) (UniProt Q7YTF7); test: inhibition of Plasmodium PK7 catalytic activity – biochemical, TCAMS antimalarial set, Kinase-Glo luminescence (AID 1159587); details: recombinant PfPK7, Kinase-Glo ATP depletion luminescence
Protein kinase 7 (PK7), Plasmodium falciparum 3D7 (PF3D7_0213400), sequence (Q7YTF7 1-343): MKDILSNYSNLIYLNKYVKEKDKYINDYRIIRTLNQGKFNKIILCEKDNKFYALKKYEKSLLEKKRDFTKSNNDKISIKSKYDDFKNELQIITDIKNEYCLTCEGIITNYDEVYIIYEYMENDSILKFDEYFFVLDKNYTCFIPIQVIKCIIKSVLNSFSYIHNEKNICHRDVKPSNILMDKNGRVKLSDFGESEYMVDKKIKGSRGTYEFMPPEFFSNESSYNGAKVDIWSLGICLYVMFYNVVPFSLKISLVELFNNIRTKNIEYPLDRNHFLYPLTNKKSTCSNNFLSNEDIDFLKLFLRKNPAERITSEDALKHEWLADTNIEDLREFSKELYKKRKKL

[8] = biological target: Calcium-dependent protein kinase 4 (Plasmodium falciparum (isolate 3D7)) (UniProt Q8IBS5); test: PfCDPK4 kinase inhibitors, biochemical, TCAMS library (AID 1159588; cut-off not given, nearly all actives have IC50 up to about 0.91 µM); details: recombinant PfCDPK4, Kinase-Glo ATP depletion luminescence
Calcium-dependent protein kinase 4 (Plasmodium falciparum (isolate 3D7)), sequence (Q8IBS5 whole entry, looked up): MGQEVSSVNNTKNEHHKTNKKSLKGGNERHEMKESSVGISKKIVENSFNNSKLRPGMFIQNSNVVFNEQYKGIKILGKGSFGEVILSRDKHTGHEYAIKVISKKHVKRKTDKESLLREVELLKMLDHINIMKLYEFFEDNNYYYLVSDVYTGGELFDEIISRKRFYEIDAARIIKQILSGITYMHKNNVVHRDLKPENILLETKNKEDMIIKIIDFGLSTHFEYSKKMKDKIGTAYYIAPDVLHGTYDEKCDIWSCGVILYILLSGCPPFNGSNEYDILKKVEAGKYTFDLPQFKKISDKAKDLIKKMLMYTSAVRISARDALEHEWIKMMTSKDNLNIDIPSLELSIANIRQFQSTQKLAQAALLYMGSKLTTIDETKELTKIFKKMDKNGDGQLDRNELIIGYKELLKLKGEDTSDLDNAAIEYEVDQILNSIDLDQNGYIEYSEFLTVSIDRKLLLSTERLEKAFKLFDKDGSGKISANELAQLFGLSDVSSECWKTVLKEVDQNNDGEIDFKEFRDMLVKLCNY

Nc1oc2c(CN3CCCCCC3)c(O)ccc2c(=O)c1-c1nc2ccccc2s1
inactive: inhibition [2] 12% | inhibition [3] 4% | outcome [5] | outcome [6] | outcome [7] | outcome [8]
active: growth inhibition [1] 99% | growth inhibition [4] 100%

NC(=O)c1cccc(CN2Cc3ccccc3OC3(CCN(Cc4c[nH]c5cnccc45)CC3)C2)c1
active: growth inhibition [4] 94%
inactive: growth inhibition [1] 2% | inhibition [2] 9% | inhibition [3] -2% | outcome [5] | outcome [6] | outcome [7] | outcome [8]

COc1ccc(C2CCN(CCN3CCC(NC(=O)c4cccc(-c5ccncc5)c4)CC3)CC2)c(OC)c1
active: growth inhibition [4] 94%
inactive: growth inhibition [1] 24% | inhibition [2] 7% | inhibition [3] -6% | outcome [5] | outcome [6] | outcome [7] | outcome [8]

COc1ccc(Cn2c(N3CCN(S(=O)(=O)c4ccc(OC)cc4)CC3)nc3c2c(=O)n(CC2CC2)c(=O)n3CC2CC2)cc1
inactive: growth inhibition [1] 39% | inhibition [2] -12% | inhibition [3] -3% | outcome [5] | outcome [6] | outcome [7] | outcome [8]
active: growth inhibition [4] 92%

CC(=O)c1cccc(NC(=O)C2c3ccccc3C(=O)N(CC(C)C)C2c2cccs2)c1 (stereo not drawn)
inactive: inhibition [2] 11% | inhibition [3] -2% | outcome [5] | outcome [6] | outcome [7] | outcome [8]
active: growth inhibition [1] 100% | growth inhibition [4] 100%

Cc1cc(N2CCN(CC3CCN(C)CC3)CC2)nc(Nc2ccc(Cl)cc2)n1
inactive: inhibition [2] 20% | inhibition [3] -6% | outcome [5] | outcome [6] | outcome [7] | outcome [8]
active: growth inhibition [1] 89% | growth inhibition [4] 99%

CNCCCn1c(N(C)C)nc2cc(-n3cnc4cc(-c5ccc(Cl)cc5)sc4c3=O)ccc21
inactive: growth inhibition [1] 27% | inhibition [2] 39% | inhibition [3] 1% | outcome [5] | outcome [6] | outcome [7] | outcome [8]
active: growth inhibition [4] 86%

O=C(c1ccc(Cl)cc1)C1CCCN(C2CCN(CCc3ccccc3)CC2)C1 (stereo not drawn)
inactive: inhibition [2] 37% | inhibition [3] 1% | outcome [5] | outcome [6] | outcome [7] | outcome [8]
active: growth inhibition [1] 51% | growth inhibition [4] 96%

CN(CCCNCc1ccc2ccccc2c1)CCCNCc1ccc2ccccc2c1
inactive: inhibition [3] 1% | outcome [5] | outcome [6] | outcome [7] | outcome [8]
active: growth inhibition [1] 79% | inhibition [2] 100% | growth inhibition [4] 100%

N#Cc1ccc2c(c1)CCN(CCC1CCC(NC(=O)/C=C/c3cccc4cc[nH]c34)CC1)CC2 (stereo not drawn)
active: growth inhibition [4] 89%
inactive: growth inhibition [1] 29% | inhibition [2] 22% | inhibition [3] -3% | outcome [5] | outcome [6] | outcome [7] | outcome [8]

c1ccc(OCCOc2ccc(Nc3ccnc4cc5ccccc5cc34)cc2)cc1
inactive: inhibition [2] 44% | inhibition [3] 7% | outcome [5] | outcome [6] | outcome [7] | outcome [8]
active: growth inhibition [1] 96% | growth inhibition [4] 102%

Cc1cccc2[nH]c(-c3cccc(-c4cccc(NC(=O)c5cnn6cccnc56)c4)c3)nc12
active: growth inhibition [4] 101%
inactive: growth inhibition [1] 17% | inhibition [2] 14% | inhibition [3] -3% | outcome [5] | outcome [6] | outcome [7] | outcome [8]

CCCCCCCCN1CCN(CCCCCCNc2c3ccccc3nc3ccccc23)CC1
inactive: inhibition [3] -4% | outcome [5] | outcome [6] | outcome [7] | outcome [8]
active: growth inhibition [1] 100% | inhibition [2] 100% | growth inhibition [4] 101%

O=C(Nc1cccc(C(F)(F)F)c1)N1CCOC(CCN2CCC(c3ccccc3)CC2)(c2ccc(Cl)c(Cl)c2)C1 (stereo not drawn)
inactive: inhibition [2] 15% | inhibition [3] 8% | outcome [5] | outcome [6] | outcome [7] | outcome [8]
active: growth inhibition [1] 69% | growth inhibition [4] 87%

CCCOc1ccc(-c2nonc2NC(=O)c2cccc(OC)c2)cc1OCCC
inactive: inhibition [2] 18% | inhibition [3] 0% | outcome [5] | outcome [6] | outcome [7] | outcome [8]
active: growth inhibition [1] 100% | growth inhibition [4] 94%

Cc1cc(C)cc(-n2c(C)cc(C=C3SC(=Nc4ccc(Cl)cc4)NC3=O)c2C)c1
inactive: inhibition [2] 12% | inhibition [3] -7% | outcome [5] | outcome [6] | outcome [7] | outcome [8]
active: growth inhibition [1] 97% | growth inhibition [4] 97%

COC(=O)c1cccc(CNCc2ccc(-c3ccc(-c4nc5c(C)cccc5[nH]4)s3)cc2)c1
active: growth inhibition [1] 64% | growth inhibition [4] 101%
inactive: inhibition [2] 3% | inhibition [3] 0% | outcome [5] | outcome [6] | outcome [7] | outcome [8]

COC(=O)c1cccc(CNCc2ccc(-c3cccc(-c4nc5ccccc5[nH]4)c3)cc2)c1
inactive: growth inhibition [1] 46% | inhibition [2] 5% | inhibition [3] -3% | outcome [5] | outcome [6] | outcome [7] | outcome [8]
active: growth inhibition [4] 101%

O=C(c1ccc([N+](=O)[O-])o1)N1CCC(c2cn(Cc3cccc(F)c3)c3ccccc23)CC1
active: growth inhibition [1] 95% | growth inhibition [4] 97%
inactive: inhibition [2] 1% | inhibition [3] -2% | outcome [5] | outcome [6] | outcome [7] | outcome [8]

FC(F)(F)c1ccc2c(NCCc3ccccc3)ccnc2c1
inactive: growth inhibition [1] 9% | inhibition [2] 14% | inhibition [3] 0% | outcome [5] | outcome [6] | outcome [7] | outcome [8]
active: growth inhibition [4] 87%

CC(C)(C)COC(=O)c1ccc(NC(=O)N[C@@H](Cc2ccc(O)cc2)C(=O)NC2CCN(Cc3ccc(O)cc3)C2)cc1 (stereo partly drawn)
active: growth inhibition [4] 94%
inactive: growth inhibition [1] 21% | inhibition [2] 3% | inhibition [3] -1% | outcome [5] | outcome [6] | outcome [7] | outcome [8]

COc1ccccc1C1CCN(C2CCC(NC(=O)/C=C/c3cccc(C(F)(F)F)c3)CC2)CC1 (stereo not drawn)
active: growth inhibition [4] 99%
inactive: growth inhibition [1] 34% | inhibition [2] 38% | inhibition [3] -3% | outcome [5] | outcome [6] | outcome [7] | outcome [8]

CCCCCCCNc1cc(C)nc2ccc(OC)cc12
active: growth inhibition [1] 100% | growth inhibition [4] 101%
inactive: inhibition [2] 30% | inhibition [3] -2% | outcome [5] | outcome [6] | outcome [7] | outcome [8]

CCN(C(=O)CSc1cc(C)c2cc(C)cc(C)c2n1)C1CCS(=O)(=O)C1 (stereo not drawn)
active: growth inhibition [1] 82% | growth inhibition [4] 97%
inactive: inhibition [2] 5% | inhibition [3] -1% | outcome [5] | outcome [6] | outcome [7] | outcome [8]

COc1ccc(CNC2CCN(C)CC2)cc1-c1ccc(S(=O)(=O)NCc2cccnc2)s1
active: growth inhibition [4] 100%
inactive: growth inhibition [1] 3% | inhibition [2] 10% | inhibition [3] -4% | outcome [5] | outcome [6] | outcome [7] | outcome [8]

CN(C)Cc1cccc(-c2ccc(NC(=O)c3ccc4c(=O)n(CCN5CCCCC5)cnc4c3)cc2)c1
inactive: inhibition [2] 23% | inhibition [3] -1% | outcome [5] | outcome [6] | outcome [7] | outcome [8]
active: growth inhibition [1] 67% | growth inhibition [4] 101%

O=C(/C=C/c1ccc(Cl)c(Cl)c1)NC1CCC(CN2CCC(c3nc4ccc(O)cc4[nH]3)CC2)CC1 (stereo not drawn)
inactive: inhibition [2] 41% | inhibition [3] -6% | outcome [5] | outcome [6] | outcome [7] | outcome [8]
active: growth inhibition [1] 84% | growth inhibition [4] 101%

Cc1[nH]c(C)c(-c2ccc(C(=O)c3ccc(Cl)cc3)cc2)c(=O)c1Br
inactive: inhibition [2] 10% | inhibition [3] 4% | outcome [5] | outcome [6] | outcome [7] | outcome [8]
active: growth inhibition [1] 95% | growth inhibition [4] 97%

CCN1CCCC1CN(Cc1ccc(-c2ccc(C(F)(F)F)cc2)cc1)C(=O)Cn1c(CCc2cccc(F)c2F)nc(=O)c2ccccc21 (stereo not drawn)
active: growth inhibition [1] 51% | growth inhibition [4] 94%
inactive: inhibition [2] 40% | inhibition [3] 2% | outcome [5] | outcome [6] | outcome [7] | outcome [8]

Cc1[nH]c(CNCCCNc2cc(=O)c3ccccc3[nH]2)c(Br)c1Br
active: growth inhibition [4] 91%
inactive: growth inhibition [1] 47% | inhibition [2] -3% | inhibition [3] 4% | outcome [5] | outcome [6] | outcome [7] | outcome [8]

CCCCCCN1CCN(Cc2cccc(NC(=O)c3cc4ccccc4s3)c2)CC1
inactive: inhibition [2] 20% | inhibition [3] -1% | outcome [5] | outcome [6] | outcome [7] | outcome [8]
active: growth inhibition [1] 68% | growth inhibition [4] 93%

COc1ccc(-c2ccc(CNCc3ccccc3)cc2)cc1S(=O)(=O)NCCN1CCCC1
inactive: inhibition [2] 36% | inhibition [3] -3% | outcome [5] | outcome [6] | outcome [7] | outcome [8]
active: growth inhibition [1] 76% | growth inhibition [4] 102%

CC(C)C[C@H](NC(=O)c1ccc(OCCN2CCOCC2)cc1)C(=O)N[C@H](/C=N/N1CCNC1=O)CCc1ccccc1
inactive: inhibition [2] 1% | inhibition [3] 4% | outcome [5] | outcome [6] | outcome [7] | outcome [8]
active: growth inhibition [1] 94% | growth inhibition [4] 89%

CCc1cn(CCc2ccccc2)c2ccc(C(=O)N[C@@H](Cc3ccccc3)[C@H](O)CNC(C)(C)CCCC(C)C)cc12
active: growth inhibition [1] 99% | inhibition [2] 66% | growth inhibition [4] 98%
inactive: inhibition [3] 5% | outcome [5] | outcome [6] | outcome [7] | outcome [8]

CN(Cc1ccc(-c2ccc(C(F)(F)F)cc2)cc1)C(=O)Cn1c(CCc2cccc(F)c2F)cc(=O)c2ccc(OCCCN3CCCCC3)cc21
inactive: inhibition [3] 5% | outcome [5] | outcome [6] | outcome [7] | outcome [8]
active: growth inhibition [1] 90% | inhibition [2] 79% | growth inhibition [4] 103%

COc1ccc(-c2ccc(NC(=O)c3ccc(Cl)cc3)cc2)cc1CN(C)CCN(C)C
inactive: inhibition [2] 37% | inhibition [3] -2% | outcome [5] | outcome [6] | outcome [7] | outcome [8]
active: growth inhibition [1] 61% | growth inhibition [4] 97%
